Screening results as filed in PubChem BioAssay.
The entries come from a sample that favours hits as a whole.
Tgondii IFNg = blocks Toxoplasma gondii growth in the presence of IFN-gamma | Toxoplasma gondii growth in IFN-gamma-treated host cells; stronger effect = lower value | activity change, negative = inhibition, % (test concentration not listed) | actives 3.8% (n = 69,000) | AID 1259416; in the data active = activity change below about -70%, passing the limit was not always enough;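 also: host cells are HeLa cells infected with Toxoplasma gondii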
Numbers stand for hits; - = inactive; ! = a repeat was not active.

SMILES	Tgondii IFNg
CCN(CC)c1ncnc2c1cnn2CC(=O)NCc1ccc(C)o1	-
Cc1ccc2nc(CN(C)C(=O)C(C)n3ccnc3C(C)C)[nH]c2c1 (stereo unspecified)	-
CC(C)Oc1ncnc2c1CCN(C(=O)N1CCOCC1)CC2	-
COc1ccc(S(=O)(=O)N(C)C[C@@H]2OCCCC[C@H](C)Oc3ccc(NC(=O)Cc4ccccc4)cc3C(=O)N([C@H](C)CO)C[C@@H]2C)cc1	-92
CO[C@@H]1CN(C)C(=O)c2cc(NC(=O)c3nc4ccccc4s3)ccc2OC[C@H](C)NC[C@H]1C	-91.8
CC1Cc2ccccc2N1S(=O)(=O)c1cc2c3c(c1)CCC(=O)N3CCC2 (stereo unspecified)	-
CC(C)c1nn(C)c2c1C(c1nc(-c3ccc(Cl)cc3)no1)CC(=O)N2 (stereo unspecified)	-85
CCO[C@H]1CC[C@@H]2[C@@H]1OCCN2C(=O)c1ccc2ccccc2c1	-
CC(C)CN1C(=O)CCc2cc(NS(=O)(=O)c3ccc(F)c(Cl)c3)ccc21	-87
COc1ccc2c3c([nH]c2c1)[C@H](CO)N(S(C)(=O)=O)CC31CCN(CC2CCCC2)CC1	-
CCCC(=O)N1CCc2c([nH]c3ccccc23)C1c1cccc(OCC)c1 (stereo unspecified)	-
C1=CCC(CN(CCCn2ccnc2)CC2CCOC2)CC1 (stereo unspecified)	-
COc1cccc2cc(C(=O)Nc3cnn(Cc4cccc(F)c4)c3)c(C)nc12	-
CCS(=O)(=O)N1C[C@H]2C[C@H](C(=O)Nc3ccccc3)[C@@H](C1)O2	-
CCN(CC)S(=O)(=O)c1ccc2oc3ccc(S(=O)(=O)N(CC)CC)cc3c2c1	-
Cc1ccc(CN2C[C@@H]3c4nc(N5CCCC(C)C5)ncc4CS(=O)(=O)[C@H]3C2)cc1 (stereo partly specified)	-
CC(=O)OC[C@H]1O[C@@H](n2ccc(=O)[nH]c2=O)[C@H](OC(C)=O)[C@@H]1OC(C)=O	-
Cc1cccc(NC(=O)N2CCC(c3nc(C(=O)N4CCCC4)c(C)o3)CC2)c1	-
O=C(c1ccc2c(c1)CCC(=O)N2Cc1ccccc1)N1CCN(c2ccc(F)cc2)CC1	-108
CC1CCN(C(=O)c2cc3cccnc3n(Cc3ccc(F)cc3)c2=O)CC1	-
CC1CCN(S(=O)(=O)c2ccc3c(c2)CCC(=O)N3CC(=O)NCc2ccccc2)CC1	-
CN1CCN(CC2CC2)C(=O)C12CCN(C(=O)CC(F)(F)F)CC2	-
Cc1ccc(-c2nc(C)c(CCNC(=O)c3ccccc3)s2)cc1	-
Cc1[nH]nc(CCC(=O)N2CCCC3(CC2)CNC(=O)O3)c1C (stereo unspecified)	-
O=C(Cn1ncc2c(N3CCCCC3)ncnc21)Nc1cccc(Cl)c1	-
SMILES	Tgondii IFNg
Cc1ccc(Cl)cc1NC(=O)C(=O)NCCc1csc(-c2cccc(F)c2)n1	-
COc1ccc(C2(C(=O)N3CCCC(O)(CO)C3)CC2)cc1 (stereo unspecified)	-
CCOCC1CN(Cc2ccoc2)Cc2cn(CC)nc21 (stereo unspecified)	-
COc1ccc(-n2cccn2)c(CN2CCC(n3nc(C)cc3C)C2)c1 (stereo unspecified)	-
CCCCOCC(=O)N1CCC2(CCOCC2)CC1	-
CC(CN(C)C)CN1c2ccccc2Sc2ccccc21 (stereo unspecified)	-
COCC1CN(Cc2ccc3c(c2)OCO3)Cc2cncn2C1 (stereo unspecified)	-
CC(=O)N1CCC(N(C)Cc2snnc2C)CC1	-
COc1ccc(S(=O)(=O)N(C)C[C@@H]2OCCCC[C@@H](C)Oc3ccc(NC(=O)Cc4ccccc4)cc3C(=O)N([C@@H](C)CO)C[C@H]2C)cc1	-
C(=N\NC1=NCCN1)/c1c2ccccc2c(/C=N/NC2=NCCN2)c2ccccc12	-75
CC(C)CNC(=O)c1nc2c(s1)CCN(C(=O)NCc1ccccc1)CC2	-84.0
O=C(OCCS(=O)(=O)c1ccc(C(F)(F)F)cn1)c1cccc(Cl)c1	-
COC(=O)Nc1nc2ccc(C(=O)c3ccc(F)cc3)cc2[nH]1	-
CC(C)CNC(=O)[C@@H]1CCS(=O)(=O)[C@H]2CN(Cc3ccccc3F)C[C@@H]12	-
Cc1[nH]c2ccccc2c1CCNC(=O)c1cccs1	-
CCOC(=O)C1CCN(C(=O)C2=C(C)C(=O)OC23CCN(S(C)(=O)=O)CC3)CC1	-
CC1CCN(c2ncnc3c2cnn3CC(=O)Nc2cccc(C(F)(F)F)c2)CC1	-72
Cc1cnc(N2CCc3cc(C(=O)N4CCCC4)c(N(C)C)nc3CC2)nc1	-
Cc1ccc(NC(=O)Nc2ccc(-c3nc(-c4ccccc4)co3)cc2)cc1F	-
COc1cccc(N2CC(NC(=O)c3cnc(N4CCC(C)CC4)nc3)CC2=O)c1 (stereo unspecified)	-
Cc1oc(-c2ccccc2Cl)cc1C(=O)N1CCNC(=O)CC1	-
O=S1(=O)c2ccccc2C2(CCN(Cc3ccncc3)C2)N1Cc1ccc(F)cc1 (stereo unspecified)	-
COC(=O)CC1(C(=O)OC)Oc2ccc(Cl)cc2C(=O)N1c1ccc(F)cc1F (stereo unspecified)	-70
CC(C)(CNC(=O)c1cccc(CN2CCCC2=O)c1)c1ccccc1F	-
Cc1nc(CN(C)C(=O)CCn2nnc3ccccc32)no1	-
SMILES	Tgondii IFNg
NCCc1n[nH]c(=O)n1Cc1cccs1	-
O=C(Cn1c(=O)cc(C(=O)N2CCOCC2)c2ccccc21)Nc1cccc(Br)c1	-
COc1cccc(SCC(=O)N2C[C@@H]3[C@H](C2)[C@H]2CC[C@@H]3O2)c1	-
CCOC(=O)c1noc2nc(C)n(Cc3nc(-c4ccc(OC)cc4OC)oc3C)c(=O)c12	-
COc1ccccc1-c1cc(C(=O)NCCN2CCc3ccccc32)no1	-
CCC1=C[C@@H]2CN(C1)Cc1c([nH]c3ccccc13)[C@@](C(=O)OC)(c1cc3c(cc1OC)N(C)[C@H]1[C@@](O)(C(=O)OC)[C@H](OC(C)=O)[C@]4(CC)C=CCN5CC[C@]31[C@@H]54)C2	-74
COC(=O)c1c(NCc2cccc(OC)c2)c2cc(Cl)ccc2[nH]c1=O	-114
Fc1ccc(CN(Cc2ccncc2)Cc2cccc3c2OCO3)cc1	-82
Cn1nc(-c2ccccc2)c2c1NC(=O)CC2c1ccc2nonc2c1 (stereo unspecified)	-
CCC(CC)n1ncc(C)c1NC(=O)c1cccc(C#CC(C)(C)O)c1	-
Cc1cc(C(=O)Nc2cccc(NC(=O)Cc3ccccc3)c2)n[nH]1	-74.9
Cc1nn(Cc2nc(-c3ccc(NC(=O)c4cc(F)ccc4F)cc3)oc2C)c(C)c1C	-
CCCc1cc(C(=O)N2CCCC(c3[nH]c4c(C)cccc4c3-c3ccncc3)C2)no1 (stereo unspecified)	-116
COCC(=O)N1CCc2onc(CNc3ncccn3)c2C1	-
COc1cccc(CN2CCC(CN)C2)c1O (stereo unspecified)	-
Cc1ccccc1C(NC(=O)c1cnc(C(C)(C)C)nc1)c1ccncc1 (stereo unspecified)	-
COc1cc(C(F)(F)F)cc(C(F)(F)F)c1C(=O)NCc1cccs1	-81.2
COc1ccc(-c2cc(=S)sc(N)c2C#N)cc1OC	-
CCOc1ccccc1C(=O)NCCc1csc(-c2cccc(F)c2)n1	-91
CCCCN(C)C(=O)c1ccc2ccc(N3CCN(CC4CC4)CC3)n2c1	-
Cc1ccc(S(=O)(=O)N(C)C[C@H]2Oc3cc(C#CC4CCCC4)ccc3S(=O)(=O)N([C@H](C)CO)C[C@H]2C)cc1	-
COC(=O)c1c(NCc2ccc(F)cc2F)c2cccc(Cl)c2[nH]c1=O	-76
CCOCC12CCCOC1CCN(Cc1cccs1)C2 (stereo unspecified)	-
O=C(NCCc1csc(-c2ccc(Cl)cc2)n1)c1ccccc1	-
COc1ccc(-c2nc(NCCN(Cc3ccco3)C3CCCC3)c3ccccc3n2)cc1	-
COCC1CC2(CCN(Cc3ccco3)CC2)CN1Cc1ccncc1 (stereo unspecified)	-
CC(/C=C1\SC(=O)N(CCCC(=O)O)C1=O)=C\c1ccccc1	-81.8
O=C(Cn1ncc2c(N3CCCC3)ncnc21)Nc1cccc(Br)c1	-
C[C@H](CO)N1C[C@H](C)[C@H](CN(C)S(=O)(=O)c2ccccc2)OCCCC[C@H](C)Oc2ccc(NC(=O)Nc3ccc4c(c3)OCO4)cc2C1=O	-
Cc1cc(C)c(C(=O)N(CC#Cc2ccccc2)C2CCCC2)c(=O)[nH]1	-
